ChEMBL document CHEMBL1961873, “Compounds: GSK PKIS; Assays: Nanosyn kinase panel” (2012)

Tests used:
[1] = target: Platelet-derived growth factor receptor beta (Homo sapiens) (UniProt P09619); conditions: at 1 µM;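 also: each value is a mean percent inhibition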
[2] = target: Tyrosine-protein kinase FRK (Homo sapiens) (UniProt P42685); conditions: at 0.1 µM
[3] = target: Tyrosine-protein kinase FRK (Homo sapiens) (UniProt P42685); conditions: at 1 µM
[4] = target: Protein-tyrosine kinase 2-beta (Homo sapiens) (UniProt Q14289); conditions: at 0.1 µM
Sequence of Protein-tyrosine kinase 2-beta (Homo sapiens) (Q14289 whole entry, looked up): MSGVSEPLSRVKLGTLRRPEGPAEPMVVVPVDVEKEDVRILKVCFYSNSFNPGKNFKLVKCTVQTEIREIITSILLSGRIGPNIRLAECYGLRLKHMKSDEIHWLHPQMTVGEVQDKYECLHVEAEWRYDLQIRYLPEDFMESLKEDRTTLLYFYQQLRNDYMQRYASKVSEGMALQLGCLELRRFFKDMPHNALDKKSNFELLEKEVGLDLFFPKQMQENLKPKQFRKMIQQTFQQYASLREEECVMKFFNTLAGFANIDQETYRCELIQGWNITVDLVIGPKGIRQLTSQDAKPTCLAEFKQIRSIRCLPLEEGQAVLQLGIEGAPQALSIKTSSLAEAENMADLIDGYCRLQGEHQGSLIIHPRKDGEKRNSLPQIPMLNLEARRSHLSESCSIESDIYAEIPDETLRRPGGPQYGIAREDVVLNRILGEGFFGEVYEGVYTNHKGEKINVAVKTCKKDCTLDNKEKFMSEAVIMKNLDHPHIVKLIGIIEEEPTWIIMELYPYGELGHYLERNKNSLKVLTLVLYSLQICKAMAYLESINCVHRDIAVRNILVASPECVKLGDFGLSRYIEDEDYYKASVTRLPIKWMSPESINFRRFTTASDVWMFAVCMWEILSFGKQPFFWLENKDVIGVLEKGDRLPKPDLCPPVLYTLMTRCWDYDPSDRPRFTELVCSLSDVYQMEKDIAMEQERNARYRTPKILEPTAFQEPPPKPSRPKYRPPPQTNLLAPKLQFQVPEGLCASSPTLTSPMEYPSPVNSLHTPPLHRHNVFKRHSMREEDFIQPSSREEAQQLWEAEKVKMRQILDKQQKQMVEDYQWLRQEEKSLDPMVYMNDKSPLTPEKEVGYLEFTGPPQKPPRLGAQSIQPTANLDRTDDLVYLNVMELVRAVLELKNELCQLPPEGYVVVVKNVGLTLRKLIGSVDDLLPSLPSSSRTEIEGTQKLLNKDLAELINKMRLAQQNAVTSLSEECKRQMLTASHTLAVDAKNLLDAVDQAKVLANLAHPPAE

[5] = target: Protein-tyrosine kinase 2-beta (Homo sapiens) (UniProt Q14289); conditions: at 1 µM
[6] = target: Proto-oncogene tyrosine-protein kinase receptor Ret (Homo sapiens) (UniProt P07949); conditions: at 0.1 µM
Sequence of Proto-oncogene tyrosine-protein kinase receptor Ret (Homo sapiens) (P07949 whole entry): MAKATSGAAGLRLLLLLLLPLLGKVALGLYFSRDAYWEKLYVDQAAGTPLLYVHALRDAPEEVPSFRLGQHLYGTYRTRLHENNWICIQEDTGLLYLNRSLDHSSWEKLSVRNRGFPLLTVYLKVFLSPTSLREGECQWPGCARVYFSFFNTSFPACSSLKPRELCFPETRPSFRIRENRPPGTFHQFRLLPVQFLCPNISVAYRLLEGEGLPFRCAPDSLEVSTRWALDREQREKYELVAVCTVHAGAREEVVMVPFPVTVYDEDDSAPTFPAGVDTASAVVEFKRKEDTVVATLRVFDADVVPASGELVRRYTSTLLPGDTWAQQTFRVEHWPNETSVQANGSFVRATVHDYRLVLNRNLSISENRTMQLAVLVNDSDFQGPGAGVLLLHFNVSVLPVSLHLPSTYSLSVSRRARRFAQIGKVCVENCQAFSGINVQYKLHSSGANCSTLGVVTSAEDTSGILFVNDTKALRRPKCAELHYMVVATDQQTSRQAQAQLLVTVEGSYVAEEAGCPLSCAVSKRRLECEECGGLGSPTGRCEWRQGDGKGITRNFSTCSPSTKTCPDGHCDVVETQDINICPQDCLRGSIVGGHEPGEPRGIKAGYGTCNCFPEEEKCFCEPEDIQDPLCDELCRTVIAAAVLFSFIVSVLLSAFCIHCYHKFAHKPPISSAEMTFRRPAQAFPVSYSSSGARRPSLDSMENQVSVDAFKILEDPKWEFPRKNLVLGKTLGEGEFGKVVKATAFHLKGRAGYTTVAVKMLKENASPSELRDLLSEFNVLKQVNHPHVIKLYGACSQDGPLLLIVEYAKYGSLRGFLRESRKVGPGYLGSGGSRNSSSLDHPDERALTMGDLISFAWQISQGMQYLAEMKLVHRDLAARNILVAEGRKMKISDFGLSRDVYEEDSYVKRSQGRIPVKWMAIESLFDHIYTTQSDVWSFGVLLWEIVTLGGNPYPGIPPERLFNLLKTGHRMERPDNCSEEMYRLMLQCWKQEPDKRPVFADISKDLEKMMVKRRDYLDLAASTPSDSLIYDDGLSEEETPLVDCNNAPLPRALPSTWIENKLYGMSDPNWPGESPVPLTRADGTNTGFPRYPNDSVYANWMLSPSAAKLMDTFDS

[7] = target: Proto-oncogene tyrosine-protein kinase receptor Ret (Homo sapiens) (UniProt P07949); conditions: at 1 µM
[8] = tested on: Proto-oncogene tyrosine-protein kinase receptor Ret (Homo sapiens), P07949 [V804L]; conditions: at 0.1 µM
Sequence of Proto-oncogene tyrosine-protein kinase receptor Ret (Homo sapiens), P07949 [V804L] (P07949 whole entry V804L): as the sequence (P07949 whole entry) above, with V804L counted along it

[9] = tested on: Proto-oncogene tyrosine-protein kinase receptor Ret (Homo sapiens), P07949 [V804L]; conditions: at 1 µM
[10] = tested on: Proto-oncogene tyrosine-protein kinase receptor Ret (Homo sapiens), P07949 [Y791F]; conditions: at 0.1 µM
Sequence of Proto-oncogene tyrosine-protein kinase receptor Ret (Homo sapiens), P07949 [Y791F] (P07949 whole entry Y791F): as the sequence (P07949 whole entry) above, with Y791F counted along it

[11] = tested on: Proto-oncogene tyrosine-protein kinase receptor Ret (Homo sapiens), P07949 [Y791F]; conditions: at 1 µM
[12] = target: Macrophage-stimulating protein receptor (Homo sapiens) (UniProt Q04912); conditions: at 0.1 µM
[13] = target: Macrophage-stimulating protein receptor (Homo sapiens) (UniProt Q04912); conditions: at 1 µM
[14] = target: Proto-oncogene tyrosine-protein kinase ROS (Homo sapiens) (UniProt P08922); conditions: at 0.1 µM
[15] = target: Proto-oncogene tyrosine-protein kinase ROS (Homo sapiens) (UniProt P08922); conditions: at 1 µM
[16] = target: Proto-oncogene tyrosine-protein kinase Src (Homo sapiens) (UniProt P12931); conditions: at 0.1 µM
Sequence of Proto-oncogene tyrosine-protein kinase Src (Homo sapiens) (P12931 2-536 limits assumed): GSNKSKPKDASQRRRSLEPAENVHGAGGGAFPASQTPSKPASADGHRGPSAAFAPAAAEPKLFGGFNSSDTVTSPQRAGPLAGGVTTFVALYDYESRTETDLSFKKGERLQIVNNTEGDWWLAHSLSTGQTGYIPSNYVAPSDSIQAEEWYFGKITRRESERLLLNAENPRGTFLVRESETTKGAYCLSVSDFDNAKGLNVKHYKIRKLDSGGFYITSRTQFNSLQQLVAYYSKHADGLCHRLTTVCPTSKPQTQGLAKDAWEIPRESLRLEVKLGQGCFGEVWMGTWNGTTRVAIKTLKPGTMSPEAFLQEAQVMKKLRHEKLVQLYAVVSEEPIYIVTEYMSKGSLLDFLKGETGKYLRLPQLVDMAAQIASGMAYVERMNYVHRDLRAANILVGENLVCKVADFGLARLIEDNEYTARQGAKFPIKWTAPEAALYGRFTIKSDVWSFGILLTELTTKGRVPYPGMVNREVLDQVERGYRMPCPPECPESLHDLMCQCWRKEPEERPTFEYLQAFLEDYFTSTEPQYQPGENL

[17] = target: Proto-oncogene tyrosine-protein kinase Src (Homo sapiens) (UniProt P12931); conditions: at 1 µM
[18] = target: Tyrosine-protein kinase Srms (Homo sapiens) (UniProt Q9H3Y6); conditions: at 0.1 µM
Sequence of Tyrosine-protein kinase Srms (Homo sapiens) (Q9H3Y6 whole entry): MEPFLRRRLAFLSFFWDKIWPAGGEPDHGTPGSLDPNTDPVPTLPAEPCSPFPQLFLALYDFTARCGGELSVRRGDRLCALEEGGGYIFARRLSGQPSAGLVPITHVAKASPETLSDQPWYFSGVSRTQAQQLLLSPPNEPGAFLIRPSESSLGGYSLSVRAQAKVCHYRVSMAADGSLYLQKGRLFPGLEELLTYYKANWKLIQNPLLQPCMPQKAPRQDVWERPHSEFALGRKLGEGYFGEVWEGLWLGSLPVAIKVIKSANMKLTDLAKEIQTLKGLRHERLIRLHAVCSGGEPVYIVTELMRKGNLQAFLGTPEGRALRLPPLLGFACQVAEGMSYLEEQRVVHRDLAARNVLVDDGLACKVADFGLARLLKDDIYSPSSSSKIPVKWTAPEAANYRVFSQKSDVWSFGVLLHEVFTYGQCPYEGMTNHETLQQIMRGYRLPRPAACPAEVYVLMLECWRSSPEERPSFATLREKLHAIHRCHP

[19] = target: Tyrosine-protein kinase Srms (Homo sapiens) (UniProt Q9H3Y6); conditions: at 1 µM
[20] = target: Tyrosine-protein kinase SYK (Homo sapiens) (UniProt P43405); conditions: at 0.1 µM;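 also: reported percentages are mean inhibition values for SYK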

Sequence of Platelet-derived growth factor receptor beta (Homo sapiens) (P09619 whole entry): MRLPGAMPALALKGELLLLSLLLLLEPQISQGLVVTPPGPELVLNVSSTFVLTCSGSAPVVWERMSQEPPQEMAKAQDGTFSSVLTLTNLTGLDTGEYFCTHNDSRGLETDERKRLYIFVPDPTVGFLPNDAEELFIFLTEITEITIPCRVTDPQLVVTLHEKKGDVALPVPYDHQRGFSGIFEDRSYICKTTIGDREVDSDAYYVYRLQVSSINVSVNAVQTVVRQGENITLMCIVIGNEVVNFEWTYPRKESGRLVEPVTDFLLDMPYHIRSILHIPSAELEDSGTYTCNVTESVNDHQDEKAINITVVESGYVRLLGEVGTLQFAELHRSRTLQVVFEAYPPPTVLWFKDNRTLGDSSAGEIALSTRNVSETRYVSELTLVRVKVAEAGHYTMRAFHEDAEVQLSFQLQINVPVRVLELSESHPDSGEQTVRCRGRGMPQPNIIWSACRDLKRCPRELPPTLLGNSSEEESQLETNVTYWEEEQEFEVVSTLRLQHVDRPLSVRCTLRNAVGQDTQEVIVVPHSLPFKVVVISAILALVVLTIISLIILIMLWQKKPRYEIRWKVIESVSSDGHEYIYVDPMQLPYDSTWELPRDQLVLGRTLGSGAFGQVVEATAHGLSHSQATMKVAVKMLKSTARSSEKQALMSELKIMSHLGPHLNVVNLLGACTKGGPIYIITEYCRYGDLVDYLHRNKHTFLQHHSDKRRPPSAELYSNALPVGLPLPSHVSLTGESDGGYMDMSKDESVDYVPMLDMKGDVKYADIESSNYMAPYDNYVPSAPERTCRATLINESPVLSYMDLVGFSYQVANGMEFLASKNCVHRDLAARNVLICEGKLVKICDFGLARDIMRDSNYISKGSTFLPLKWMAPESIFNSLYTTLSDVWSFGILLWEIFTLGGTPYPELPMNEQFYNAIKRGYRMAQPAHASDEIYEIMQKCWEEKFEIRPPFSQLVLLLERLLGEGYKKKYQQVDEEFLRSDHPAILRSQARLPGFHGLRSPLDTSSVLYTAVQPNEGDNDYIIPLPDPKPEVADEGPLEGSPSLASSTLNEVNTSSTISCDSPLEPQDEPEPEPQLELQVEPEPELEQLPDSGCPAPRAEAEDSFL
Sequence of Tyrosine-protein kinase FRK (Homo sapiens) (P42685 whole entry): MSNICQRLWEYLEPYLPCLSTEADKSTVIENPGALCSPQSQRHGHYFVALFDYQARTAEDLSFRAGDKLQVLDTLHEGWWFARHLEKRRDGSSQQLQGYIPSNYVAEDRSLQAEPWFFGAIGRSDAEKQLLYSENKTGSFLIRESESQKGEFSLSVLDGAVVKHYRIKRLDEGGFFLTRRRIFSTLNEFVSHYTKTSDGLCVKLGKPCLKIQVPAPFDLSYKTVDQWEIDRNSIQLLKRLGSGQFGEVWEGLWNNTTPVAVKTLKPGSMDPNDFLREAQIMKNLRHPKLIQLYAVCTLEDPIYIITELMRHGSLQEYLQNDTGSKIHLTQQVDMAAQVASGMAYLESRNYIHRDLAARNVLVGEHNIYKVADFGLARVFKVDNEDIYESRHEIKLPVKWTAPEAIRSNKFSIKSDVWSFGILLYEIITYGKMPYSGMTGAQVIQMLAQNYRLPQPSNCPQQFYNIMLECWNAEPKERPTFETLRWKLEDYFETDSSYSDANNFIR

| Compound | inhibition [1] | inhibition [2] | inhibition [3] | inhibition [4] | inhibition [5] | inhibition [6] | inhibition [7] | inhibition [8] | inhibition [9] | inhibition [10] | inhibition [11] | inhibition [12] | inhibition [13] | inhibition [14] | inhibition [15] | inhibition [16] | inhibition [17] | inhibition [18] | inhibition [19] | inhibition [20] |
| --- | --- | --- | --- | --- | --- | --- | --- | --- | --- | --- | --- | --- | --- | --- | --- | --- | --- | --- | --- | --- |
| CN(C)CCOc1ccc(-c2cc(-c3ccc4c(c3)CCC4=NO)c(-c3ccncc3)o2)cc1 | 9.14% | -1.02% | 0.49% | -7.75% | 0.57% | 3.54% | 1.85% | 0.61% | 1.37% | -1.98% | 9.08% | -0.03% | 22.4% | -1.28% | 0.64% | 1.1% | 2.61% | 3% | 3.76% | 0.85% |
| Cc1ccc(NC(=O)c2ccoc2)cc1-c1ccc(C(=O)NCC2CC2)cc1 | -0.8% | 0.1% | 2.51% | 0.3% | -0.07% | 5.24% | 0.04% | 1.71% | 2.38% | 1.45% | 4.03% | -2.83% | -3.5% | 0.21% | -0.03% | 5.81% | 4.32% | -1.74% | -2.77% | -1.35% |
| NS(=O)(=O)c1ccc(N/N=C2\C(=O)Nc3ccc(-c4cnco4)cc32)cc1 | 50.4% | 1.59% | 1.95% | 9.59% | 19.7% | 7.98% | 29% | 15% | 54% | 8.71% | 31.9% | 7.46% | 4.84% | 6.83% | 9.22% | 3.76% | 20.5% | 0.38% | 0.29% | 0.72% |
| COc1ccc(C2=C(N3CCc4ccccc43)C(=O)NC2=O)cc1 | 12.1% | 2.66% | 0.27% | 11.7% | 16% | 9.66% | 6.15% | 5.21% | 7.12% | 6.21% | 9.39% | 9.63% | 6.83% | 6.01% | 9.68% | -1.55% | 10.8% | 7.78% | 14.7% | -4.17% |
| NC(=O)Cc1ccccc1Oc1nccc(-c2c(-c3ccc(F)cc3)ncn2C2CCNCC2)n1 | 5.76% | 1.11% | 3.64% | 5.56% | 3.38% | 5.79% | 3.25% | 2.51% | 0.95% | 3.81% | 4.66% | -4.83% | 4.24% | 6.52% | 7.32% | 1.88% | 5.52% | -1.62% | -0.3% | -2.13% |
| COc1cccc(/C=N/Nc2ncnc3c2cnn3-c2cccc(OC)c2)c1 | 11% | 2.06% | 3.36% | 1% | 10.2% | 0.27% | 6.95% | 0.36% | 1.63% | 3.95% | 6.96% | 0.75% | 4.77% | 5.15% | 8.27% | 7.02% | 17.5% | -1.15% | -3.63% | 2.69% |
| O=C1Nc2ccccc2/C1=C/Nc1ccc(-n2cncn2)cc1 | 33.4% | 2.78% | 3.04% | 11.7% | 24.7% | 15.4% | 48.6% | 20.2% | 67.3% | 12.9% | 53.2% | 7.27% | 6.25% | 6.51% | 8.39% | 9.95% | 19.2% | 0.3% | -0.18% | -1.28% |
| CS(=O)(=O)CCNCc1cc(-c2cc3c(Nc4ccc(OCc5cccc(F)c5)c(Cl)c4)ncnc3s2)cs1 | 11.2% | 4.58% | 3.68% | 4.47% | 4.63% | 7.3% | 7.36% | 4.33% | 7.85% | 8.47% | 9.4% | 2.33% | 4% | 6.34% | 10% | 10.7% | 14.7% | -2.71% | -1.03% | -1.05% |
| Fc1ccc(-c2ncn(C3CCNCC3)c2-c2ccnc(Oc3ccc4c(c3)OCO4)n2)cc1 | 12.7% | 3.01% | 4.4% | 7% | 9.57% | 3.97% | 6.88% | 9.21% | 12.4% | 14.5% | 12.8% | 3.59% | 4.19% | 4.93% | 8.59% | 7.77% | 8.43% | -2.94% | -4.12% | -0.62% |
| COC(=O)Nc1nc2ccc(Sc3ccc(NC(=O)Nc4cc(C(F)(F)F)ccc4F)cc3)cc2[nH]1 | 16.5% | 0.1% | 0.7% | 2.56% | 0.15% | 24.7% | 74.1% | 9.72% | 58% | 23% | 73.9% | -5.81% | -0.55% | -2.6% | 0.19% | 17.4% | 12.5% | 1.2% | -0.15% | 0.25% |
| NCc1ccc(-n2c(-c3nonc3N)nc3cnccc32)cc1 | 37.3% | 1.83% | 1.83% | 11.2% | 9.24% | 5.69% | 7.7% | 7.22% | 9.65% | 7.37% | 7.16% | 2.95% | 2.64% | 15.3% | 33% | 9.83% | 9.77% | -2.58% | -2.9% | -3.99% |
| CN(C)c1ccc2c(c1)/C(=C/Nc1ccc(S(N)(=O)=O)cc1)C(=O)N2 | 71.3% | 1.57% | 2.09% | 8.05% | 31.7% | 20.2% | 51.5% | 12.5% | 51.1% | 11.2% | 47% | -0.09% | 7.23% | 4.66% | 8.86% | -4.52% | 27.4% | 1.2% | 3.48% |  |
| CN(C)CCCNc1nccc(-c2c(-c3ccc(F)cc3)nn3cc(C(F)(F)F)ccc23)n1 | 14.1% | -0.09% | 1.37% | -1.38% | 1.42% | 7.28% | 10.8% | 8.31% | 21.7% | 10.9% | 13.2% | 3.96% | 5.64% | 3.75% | 7.77% | 16.6% | 9.03% | 0.42% | 0.14% | -3.32% |
| c1ccc(-c2n[nH]cc2-c2ccnc(-c3ccc(OCCN4CCOCC4)cc3)c2)nc1 | 52.2% | 2.08% | 0.63% | -9.86% | 0.28% | 8.77% | 11.1% | 6.56% | 4.32% | 10% | 12.9% | -5.76% | 3.22% | 7.93% | 11.1% | 1.88% | 4.39% | 4.69% | 3.57% | 11.6% |
| O=C(NCC1CC1)c1ccc(-c2cccc(C(=O)NC3CC3)c2)cc1 | 8.57% | 1.88% | 0.07% | 1.01% | 8.49% | 3.9% | 7.06% | 1.77% | 7.1% | 8.82% | 24.5% | 4.01% | 0% | 3.69% | 6.33% | 2.23% | 7.22% | -2.13% | -0.43% | -0.53% |
| CCS(=O)(=O)c1ccc(OC)c(Nc2ncc(-c3ccccc3Cl)o2)c1 | 28% | 0.68% | 4.99% | 6.54% | 45.2% | 4% | 8.62% | 3.06% | 21.2% | 2.23% | 9.6% | -3.54% | 8.49% | -1.24% | 4.38% | 4.44% | 23.4% | 2.76% | 3.31% | -0.36% |
| COc1cc(C)c(N(C)C(=O)CN(C)C)cc1Nc1nc(Nc2cccc(F)c2C(N)=O)c2cc[nH]c2n1 | 2.38% | -0.14% | 1.16% | 14.7% | 45.8% | 6.8% | 3.71% | 8.2% | 4.18% | 3.57% | 0.99% | 5.06% | 8.44% | 15.3% | 51.2% | 3.62% | 5.62% | -0.25% | -1.33% | -0.33% |
| COc1cc(Nc2ncc3c(C)nc(-c4cccc(Oc5ccccc5)c4)n3n2)cc(OC)c1OC | 10.4% | 0.9% | 0.75% | 5.25% | 6.67% | 4.22% | 29.1% | 8.26% | 43% | 3.87% | 12.9% | 2.03% | 2.13% | 13.1% | 14.7% | -4.09% | 21.7% | 0.72% | -0.11% | 0.87% |
| C#Cc1cccc(Nc2ncnc3ccc(OCCCCNCCS(C)(=O)=O)cc23)c1 | 20.5% | 5.22% | 4.16% | 12.1% | 10.3% | 14.3% | 18.9% | 4.06% | 11.9% | 17.9% | 31.3% | 1.53% | 7.33% | 3.71% | 8.09% | 1.2% | 17.9% | 0.83% | 5.07% | -6.78% |
| NS(=O)(=O)c1ccc(Nc2cc(-c3ccc(O)c(F)c3)n[nH]2)cc1 | 53.4% | -1.68% | 0.93% | -2.28% | -1.9% | 11.3% | 55% | 10.6% | 47.6% | 14.1% | 55.5% | -1.82% | 10.5% | 0.96% | 3.04% | -0.44% | 8.59% | -1.1% | 1.72% | 3.87% |
| COc1cc(Nc2ncc(-c3ccccc3)o2)cc(OC)c1OC | 74.2% | 0.5% | 4.26% | -6.53% | 5.39% | 2.33% | 15.5% | 1% | 16.2% | 0.66% | 16.2% | -0.55% | 3.47% | 2.53% | 15.8% | 19.7% | 72.4% | -1.26% | 3.83% | -0.67% |
| O=C1NC(=O)C(c2cccc(Cl)c2)=C1Nc1ccc(Cl)c(C(=O)O)c1 | 8.9% | -0.46% | 2.48% | 7.05% | 6.6% | 7.27% | 3.52% | 5.17% | 7.71% | 3.26% | 13.8% | 5.57% | 1.47% | 2% | 0.59% | 8.46% | 8.07% | 0.43% | 0.54% | 1.85% |
| CNC(=O)c1cncc(/C=C/c2c(C)cccc2C)c1 | 26.2% | 1.71% | 17.3% | -2.5% | -2.35% | 4.57% | 7.32% | -0.1% | 6.46% | 1.16% | 17.6% | 1.75% | 0.77% | -2.1% | 1.85% | 17.5% | 59% | 2.41% | 9.33% | 0.05% |
| CCN(CC)Cc1ccc(Nc2nccc(-c3cnn4ncccc34)n2)cc1 | 71.8% | 2.63% | 3.76% | 24.8% | 81.3% | 4.61% | 12.8% | 2.46% | 16.3% | 5.39% | 18.2% | 4.89% | 22.4% | 34.5% | 70.5% | 10.3% | 38.2% | -1.32% | 0.74% | 1.59% |
